Growth data for nine compounds are collected here from PubChem BioAssay (NCI).

The panel holds about 83,000 compounds, 20% with a hit somewhere; the sample as a whole holds those more often.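 Interpretation: 100, growth as untreated; towards 0, rising growth inhibition; 0, no net growth; 0 to -100, cell death. Compounds scoring below 10 were considered active.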 A number with no mark means an inactive call. The source made the active and inactive calls.

Assay in all cases: NCI-60 one-dose screen, 48 h (100 = growth as untreated, 0 = no growth, -100 = all killed)
One assay relates to SR leukemia. Conditions: 10 µM unless noted.
For a further assay, the system named is RPMI-8226 leukemia. Conditions: 10 µM unless noted.
The test system of another assay is OVCAR-8 ovarian. The note with it: 10 µM unless noted.
The test system of the next assay is OVCAR-5 ovarian. The note with it: 10 µM unless noted.
For a further assay, the system named is OVCAR-4 ovarian. Conditions: 10 µM.
The subject of another assay is IGROV1 ovarian. Conditions: 10 µM unless noted.
The test system of the next assay is OVCAR-3 ovarian. The note with it: 10 µM unless noted.
A further assay deals with HS 578T breast. The note with it: 10 µM unless noted.
In the next assay the test system is NCI/ADR-RES ovarian. The note with it: 10 µM unless noted.
For a further assay, the system named is T-47D breast. Conditions: 10 µM unless noted.
A further assay deals with BT-549 breast. The note with it: 10 µM unless noted.
Another assay relates to MDA-MB-435 melanoma. Conditions: 10 µM unless noted.
For another assay, the system named is SW-620 colon. Conditions: 10 µM unless noted.
Another assay concerns MCF7 breast. Conditions: 10 µM unless noted.
Another assay concerns HCT-116 colon. The note with it: 10 µM unless noted.
For another assay, the system named is HCC-2998 colon. The note with it: 10 µM unless noted.
The subject of a further assay is KM12 colon. The note with it: 10 µM unless noted.

With `CCN1CCN(CC(=O)Nc2nc3ccc(NCc4ccc(Cl)cc4)cc3s2)CC1`, the growth in the assay with SR leukemia was 15.8%; in the assay on RPMI-8226 leukemia, 39.6%; in the assay with OVCAR-8 ovarian, 78%; with OVCAR-5 ovarian, 74.6%; in the assay on OVCAR-4 ovarian, 80.4%; in the assay on IGROV1 ovarian, 70.9%. For the same compound, the growth was 62.1% in the assay on OVCAR-3 ovarian; 70.5% in the assay on HS 578T breast; 82.6% in the assay with NCI/ADR-RES ovarian; 50.6% with T-47D breast; 76.4% in the assay with BT-549 breast; -10.6% (active) in the assay with MDA-MB-435 melanoma. For the same compound, the growth in the assay on SW-620 colon was 22%; with MCF7 breast it was 33.6%; in the assay on HCT-116 colon, 12.6%; in the assay on HCC-2998 colon it was 82.1%; with KM12 colon, 59.9%.

On to `CC1=CC[C@@H]2C(C)(C)C(=O)CC[C@@]2(C)[C@@H]1COc1ccc2ccc(=O)oc2c1`, for which the growth is 77.9% with SR leukemia; 45.9% with RPMI-8226 leukemia; 51.1% in the assay with OVCAR-8 ovarian; 98% in the assay on OVCAR-5 ovarian; 23.1% in the assay with OVCAR-4 ovarian; 77.9% in the assay on IGROV1 ovarian. Moreover, the growth was 72.5% in the assay on OVCAR-3 ovarian; 77.6% in the assay on HS 578T breast; 28.4% in the assay on NCI/ADR-RES ovarian; 6.17% (active) with T-47D breast; 55.9% with BT-549 breast; 80.5% with MDA-MB-435 melanoma. In addition, the growth in the assay with SW-620 colon was 101%; in the assay on MCF7 breast, 87.8%; with HCT-116 colon it was 79.5%; in the assay on HCC-2998 colon, 83.6%; with KM12 colon, 63%.

For the compound `C[C@@H]1C[C@H]2C(=O)O[C@@H](C)[C@H](NC(=O)[C@H](Cc3cc(F)cc(F)c3)NC(=O)Nc3ccc(C4CC4)cc3F)C(=O)N3CCC[C@H]3C(=O)N3CCCC[C@H]3C(=O)N[C@@H](C)C(=O)N2C1`, the growth with SR leukemia is 27.8%; with RPMI-8226 leukemia, 14%; with OVCAR-8 ovarian, 11%; with OVCAR-5 ovarian it was -2.59% (active); in the assay on OVCAR-4 ovarian, 7.8% (active); in the assay on IGROV1 ovarian it was 28.5%. Moreover, the growth was 5.07% (active) with OVCAR-3 ovarian; 18.1% in the assay on HS 578T breast; 14.9% in the assay with NCI/ADR-RES ovarian; 5.43% (active) in the assay with T-47D breast; -1.76% (active) in the assay with BT-549 breast; 3.38% (active) in the assay on MDA-MB-435 melanoma. Also, the growth in the assay with SW-620 colon is 27.7%; with MCF7 breast, 12.7%; in the assay on HCT-116 colon, -4.75% (active); in the assay on HCC-2998 colon it was -10.3% (active); in the assay on KM12 colon it was 15.6%.

As to `CC1(C)CC(=O)c2c(ccc(C(=O)C[C@@H](N)CO)c2N)O1`, the growth in the assay on SR leukemia is 14.7%; with RPMI-8226 leukemia, 0.0254% (active); with OVCAR-8 ovarian it was 7.69% (active); in the assay with OVCAR-5 ovarian it was 49.8%; in the assay on OVCAR-4 ovarian, 71.1%; with IGROV1 ovarian, 12.9%. In addition, the growth is 0.385% (active) in the assay with OVCAR-3 ovarian; 84.7% in the assay with HS 578T breast; 35% with NCI/ADR-RES ovarian; 29.5% with T-47D breast; -4.27% (active) in the assay with BT-549 breast; 39.5% with MDA-MB-435 melanoma. Also, the growth in the assay on SW-620 colon was 7.17% (active); with MCF7 breast, 8.5% (active); in the assay on HCT-116 colon, 8.56% (active); in the assay with HCC-2998 colon, -20.4% (active).

For the compound `COc1cc2c(O)n(CCCN3CCOCC3)c3c4cnc5cccc(c(=O)c3c2cc1OC)c54`, the growth was 20.5% with SR leukemia; 14.8% in the assay with RPMI-8226 leukemia; 39.9% with OVCAR-8 ovarian; 69% in the assay with OVCAR-5 ovarian; 48% in the assay on OVCAR-4 ovarian; 60.3% with IGROV1 ovarian. Moreover, the growth in the assay on OVCAR-3 ovarian was 62.9%; with HS 578T breast it was 81.2%; in the assay with NCI/ADR-RES ovarian, 74.5%; in the assay with T-47D breast it was 18.6%; in the assay on BT-549 breast, 57.9%; with MDA-MB-435 melanoma, 47.2%. For the same compound, the growth in the assay on SW-620 colon is 34.9%; in the assay with MCF7 breast, 14.5%; in the assay with HCT-116 colon, 27.9%; in the assay on HCC-2998 colon, 59.2%; in the assay on KM12 colon it was 46.3%.

In the case of `COc1ccc(NCc2cn(-c3ccc(C(=O)O)cc3)nc2-c2ccc(C(=O)O)cc2)cc1C(F)(F)F`, the growth in the assay with SR leukemia was 131%; in the assay with RPMI-8226 leukemia it was 88.4%; in the assay with OVCAR-8 ovarian, 103%; in the assay with OVCAR-5 ovarian, 93.3%; in the assay with OVCAR-4 ovarian, 93.3%; with IGROV1 ovarian, 99.7%. Further, the growth is 105% in the assay on OVCAR-3 ovarian; 83.2% in the assay on HS 578T breast; 105% in the assay with NCI/ADR-RES ovarian; 92.7% in the assay with T-47D breast; 98% in the assay with BT-549 breast; 101% with MDA-MB-435 melanoma. Also, the growth in the assay on SW-620 colon is 97.2%; with MCF7 breast it was 96.1%; with HCT-116 colon, 104%; with HCC-2998 colon, 104%; with KM12 colon, 102%.

As to `C#C[C@]1(O)CC[C@H]2[C@@H]3CC=C4c5nc(Nc6ccccn6)sc5CC[C@]4(C)[C@H]3CC[C@@]21C`, the growth is 8.66% (active) in the assay with SR leukemia; -45.6% (active) in the assay with RPMI-8226 leukemia; 27.6% in the assay with OVCAR-8 ovarian; 30.1% with OVCAR-5 ovarian; 16.1% with OVCAR-4 ovarian; 32.7% in the assay with IGROV1 ovarian. The growth with OVCAR-3 ovarian is 20.8%; in the assay with HS 578T breast it was -16.8% (active); with NCI/ADR-RES ovarian, 22.6%; in the assay with T-47D breast it was 10.1%; with BT-549 breast it was -27.6% (active); in the assay with MDA-MB-435 melanoma, -32% (active). For the same compound, the growth in the assay with SW-620 colon was -24.9% (active); with MCF7 breast it was 7.94% (active); with HCT-116 colon, 4.49% (active); in the assay on HCC-2998 colon it was 34.5%; in the assay on KM12 colon, -32.3% (active).

For the compound `C[C@]12CCc3nc(Nc4ccccc4)sc3C1=CC[C@@H]1[C@@H]2CC[C@]2(C)/C(=N/NC(N)=S)CC[C@@H]12`, the growth with SR leukemia was 13.1%; in the assay with RPMI-8226 leukemia, -1.05% (active); in the assay with OVCAR-8 ovarian, 56.9%; in the assay on OVCAR-5 ovarian it was 91.5%; in the assay on OVCAR-4 ovarian, 35.9%; in the assay on IGROV1 ovarian, 69.1%. For the same compound, the growth was -21.2% (active) with OVCAR-3 ovarian; 55.9% in the assay on HS 578T breast; 53.6% in the assay on NCI/ADR-RES ovarian; 9.46% (active) in the assay with T-47D breast; 35.4% in the assay with BT-549 breast; 30.8% in the assay with MDA-MB-435 melanoma. Moreover, the growth with SW-620 colon is 18.2%; with MCF7 breast it was 24.3%; with HCT-116 colon, -46.2% (active); in the assay with HCC-2998 colon, 84.9%; in the assay with KM12 colon, 33.5%.

Turning to `Cc1c(Cn2cc(COc3ccc(Br)cc3)nn2)c(C)c(Cn2cc(COc3ccc(Br)cc3)nn2)c(C)c1Cn1cc(COc2ccc(Br)cc2)nn1`, the growth with SR leukemia is 63.2%; with RPMI-8226 leukemia, 97.9%; in the assay on OVCAR-8 ovarian it was 95.1%; with OVCAR-5 ovarian, 96.8%; in the assay with OVCAR-4 ovarian, 87.3%; with IGROV1 ovarian, 90.7%. The growth in the assay on OVCAR-3 ovarian was 88.7%; in the assay with HS 578T breast, 96.8%; with NCI/ADR-RES ovarian it was 101%; in the assay on T-47D breast it was 70.2%; in the assay on BT-549 breast it was 97.1%; in the assay with MDA-MB-435 melanoma, 98.7%. The growth with SW-620 colon was 85%; in the assay on MCF7 breast it was 90%; with HCT-116 colon it was 92.3%; in the assay on HCC-2998 colon it was 114%; in the assay with KM12 colon, 99.8%.
